Test results reported in PubChem BioAssay (Tox21).
Inconclusive results are not listed. The source made the active and inactive calls. Unless noted, calls come from the whole dose curve; as a rule, active = well fitted cell-killing curve with a large enough effect in the repeat runs; inconclusive = weak or mixed curves; inactive = no such curve, though single readings can be large or run the other way.

Test system: not listed separately
Assay: qHTS assay to identify small molecule agonists of the peroxisome proliferator-activated receptor delta (PPARd) signaling pathway - cell viability counter screen (AID 743211); note: nearly all actives have a fitted effect of over 55% in size
Conditions: PPARd-bla HEK293H viability, CellTiter-Glo luminescence, 17 h; series mostly up to 62.6 µM; activity change, negative = cytotoxicity: at the top concentration
In short: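 Viability was measured as CellTiter-Glo luminescence (30 min, room temperature) in the same wells as the beta-lactamase readout. GeneBLAzer PPARd UAS-bla HEK293H cells received compound after 5 h plating and were incubated 17 h at 37 C.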
% is set by controls: 0 for no effect and ±100 for the full control effect.

Row | Structure (SMILES) | outcome | activity change, negative = cytotoxicity
1 | CCN(CC)c1ccccc1 | inactive | 
2 | CC(C)OC(=O)Nc1ccccc1 | inactive | 
3 | CC(=O)C=C(C)C | inactive | 
4 | c1cc2c3c(cccc3c1)CC2 | inactive | 
5 | O=C(O)c1ccccn1 | inactive | 
6 | CCC(C)(CC)c1cc(NC(=O)c2c(OC)cccc2OC)on1 |  | 2.74% (inactive)
7 | [O-][Cl+2]([O-])O | inactive | 
8 | CC(Oc1ccc(Cl)cc1Cl)C(=O)O (stereo not drawn) | inactive | 
9 | CON(C)C(=O)Nc1ccc(Cl)c(Cl)c1 | inactive | 
10 | Clc1cccc(Cl)c1Cl | inactive | 
11 | CC(NC(C)(C)C)C(=O)c1cccc(Cl)c1 (stereo not drawn) | inactive | 
12 | CC(C)C#N | inactive | 
13 | ClCCBr | inactive | 
14 | Cc1[nH]c(=O)n(C(C)(C)C)c(=O)c1Cl | inactive | 
15 | Nc1ccccc1C(=O)O | inactive | 
16 | CN1C(=O)CN=C(c2ccccc2)c2cc(Cl)ccc21 | inactive | 
17 | c1ccc(OP(Oc2ccccc2)Oc2ccccc2)cc1 | inactive | 
18 | Oc1ccccc1Cl | inactive | 
19 | NCC(O)c1ccc(O)cc1 (stereo not drawn) | inactive | 

Row | Structure (SMILES) | outcome | activity change, negative = cytotoxicity
20 | c1ccc2c(c1)Oc1ccccc1O2 | inactive | 
21 | Cc1cc(-c2cc(C)c(N)c(C)c2)cc(C)c1N |  | 2.39% (inactive)
22 | Cc1ccc(N)cc1Cl | inactive | 
23 | CCOP(OCC)OCC | inactive | 
24 | COC(=O)c1ccccc1C(=O)OC | inactive | 
25 | CCOP(=S)(OCC)Oc1cnc2ccccc2n1 | inactive | 
26 | O=c1ccc(=O)[nH][nH]1 | inactive | 
27 | Cn1cc(-c2ccccc2)c(=O)c(-c2cccc(C(F)(F)F)c2)c1 | inactive | 
28 | C#CCN(C)[C@H](C)Cc1ccccc1 | inactive | 
29 | O=NN1CCCCCCC1 |  | -3.01% (inactive)
30 | O=C(NC(=O)c1c(F)cccc1F)Nc1cc(Cl)c(OC(F)(F)C(F)C(F)(F)F)cc1Cl (stereo not drawn) |  | -8.54% (inactive)
31 | CN(C)N=O | inactive | 
32 | OCCN(CCO)CCO | inactive | 
33 | CCCCOC(=O)c1ccccc1C(=O)OCCCC | inactive | 
34 | CCCCCOC(=O)c1ccccc1C(=O)OCCCCC | inactive | 
35 | [N-]=[N+]=[N-] | inactive | 
36 | CCc1cccc(C)c1N(C(=O)CCl)C(C)COC (stereo not drawn) | inactive | 
37 | C1CN2CCN1CC2 | inactive | 

Target: Peroxisome proliferator-activated receptor delta (Homo sapiens) (UniProt Q03181)
Sequence (Q03181 whole entry, looked up): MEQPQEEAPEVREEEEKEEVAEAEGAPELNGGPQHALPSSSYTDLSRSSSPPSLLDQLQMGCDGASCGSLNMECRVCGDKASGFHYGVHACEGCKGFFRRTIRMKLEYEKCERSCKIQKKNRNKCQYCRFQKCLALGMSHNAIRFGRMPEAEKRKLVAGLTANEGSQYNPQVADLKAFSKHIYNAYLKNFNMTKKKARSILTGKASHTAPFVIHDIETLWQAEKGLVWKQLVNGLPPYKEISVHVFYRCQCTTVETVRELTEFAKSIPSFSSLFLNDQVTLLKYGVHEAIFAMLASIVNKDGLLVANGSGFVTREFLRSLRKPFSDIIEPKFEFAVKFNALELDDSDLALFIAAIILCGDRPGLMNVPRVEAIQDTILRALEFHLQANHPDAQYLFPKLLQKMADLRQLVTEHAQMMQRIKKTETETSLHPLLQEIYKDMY
Assay: qHTS assay to identify small molecule agonists of the peroxisome proliferator-activated receptor delta (PPARd) signaling pathway (AID 743212; calls by dose curve)
Conditions: HEK293H PPARd-UAS-bla, beta-lactamase FRET ratio, 17 h; series mostly up to 62.6 µM; activation: at the top concentration
In short: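 Beta-lactamase reporter read by fluorescence (LiveBLAzer B/G FRET, 2 h, room temperature). Test agents, in DMSO, incubated at 37 C with PPARd-bla HEK293H cells.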

Row | Structure (SMILES) | outcome
38 | c1cc2c3c(cccc3c1)CC2 | inactive
39 | CCC(C)(CC)c1cc(NC(=O)c2c(OC)cccc2OC)on1 | inactive
40 | CON(C)C(=O)Nc1ccc(Cl)c(Cl)c1 | inactive
41 | Clc1cccc(Cl)c1Cl | inactive
42 | CC(C)C#N | inactive
43 | ClCCBr | inactive
44 | Oc1ccccc1Cl | inactive
45 | Cc1cc(-c2cc(C)c(N)c(C)c2)cc(C)c1N | inactive
46 | CCOP(=S)(OCC)Oc1cnc2ccccc2n1 | inactive
47 | Cn1cc(-c2ccccc2)c(=O)c(-c2cccc(C(F)(F)F)c2)c1 | inactive
48 | C#CCN(C)[C@H](C)Cc1ccccc1 | inactive
49 | [N-]=[N+]=[N-] | inactive

Test system: not listed separately
Assay: qHTS assay to identify small molecule antagonists of the peroxisome proliferator-activated receptor delta (PPARd) signaling pathway - cell viability counter screen (AID 743213); note: nearly all actives have a fitted effect of over 50% in size
Conditions: PPARd-bla HEK293H viability, CellTiter-Glo luminescence, 17 h; series mostly up to 62 µM; viability change, negative = cytotoxic: at the top concentration
In short: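 Luminescence from CellTiter-Glo, added after the bla read and incubated 30 min at room temperature, gives viability of HEK293H PPARd-bla cells exposed to compounds for 17 h at 37 C with 300 nM L165041.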

Row | Structure (SMILES) | viability change, negative = cytotoxic | outcome
50 | CCN(CC)c1ccccc1 | -4.23% (inactive) | 
51 | CC(C)OC(=O)Nc1ccccc1 |  | inactive
52 | CC(=O)C=C(C)C |  | inactive
53 | c1cc2c3c(cccc3c1)CC2 |  | inactive
54 | O=C(O)c1ccccn1 |  | inactive
55 | CCC(C)(CC)c1cc(NC(=O)c2c(OC)cccc2OC)on1 | -19.8% [at 80.4 µM] (inactive) | 
56 | [O-][Cl+2]([O-])O |  | inactive
57 | CC(Oc1ccc(Cl)cc1Cl)C(=O)O (stereo not drawn) | 11.2% (inactive) | 
58 | Clc1cccc(Cl)c1Cl |  | inactive
59 | CC(NC(C)(C)C)C(=O)c1cccc(Cl)c1 (stereo not drawn) | 4.71% (inactive) | 
60 | CC(C)C#N | 4.73% (inactive) | 
61 | ClCCBr |  | inactive
62 | Cc1[nH]c(=O)n(C(C)(C)C)c(=O)c1Cl |  | inactive
63 | Nc1ccccc1C(=O)O | 3.27% (inactive) | 
64 | CN1C(=O)CN=C(c2ccccc2)c2cc(Cl)ccc21 |  | inactive
65 | c1ccc(OP(Oc2ccccc2)Oc2ccccc2)cc1 |  | inactive
66 | Oc1ccccc1Cl |  | inactive
67 | NCC(O)c1ccc(O)cc1 (stereo not drawn) |  | inactive

Row | Structure (SMILES) | viability change, negative = cytotoxic | outcome
68 | c1ccc2c(c1)Oc1ccccc1O2 | 14.9% (inactive) | 
69 | Cc1cc(-c2cc(C)c(N)c(C)c2)cc(C)c1N |  | inactive
70 | Cc1ccc(N)cc1Cl |  | inactive
71 | CCOP(OCC)OCC |  | inactive
72 | COC(=O)c1ccccc1C(=O)OC |  | inactive
73 | O=c1ccc(=O)[nH][nH]1 |  | inactive
74 | Cn1cc(-c2ccccc2)c(=O)c(-c2cccc(C(F)(F)F)c2)c1 |  | inactive
75 | C#CCN(C)[C@H](C)Cc1ccccc1 |  | inactive
76 | O=NN1CCCCCCC1 |  | inactive
77 | O=C(NC(=O)c1c(F)cccc1F)Nc1cc(Cl)c(OC(F)(F)C(F)C(F)(F)F)cc1Cl (stereo not drawn) | 17.4% (inactive) | 
78 | CN(C)N=O |  | inactive
79 | OCCN(CCO)CCO | -4.16% (inactive) | 
80 | CCCCOC(=O)c1ccccc1C(=O)OCCCC |  | inactive
81 | CCCCCOC(=O)c1ccccc1C(=O)OCCCCC |  | inactive
82 | [N-]=[N+]=[N-] |  | inactive
83 | CCc1cccc(C)c1N(C(=O)CCl)C(C)COC (stereo not drawn) |  | inactive
84 | C1CN2CCN1CC2 |  | inactive

Target: Bile acid receptor (Homo sapiens) (UniProt Q96RI1)
Sequence (Q96RI1 whole entry, looked up): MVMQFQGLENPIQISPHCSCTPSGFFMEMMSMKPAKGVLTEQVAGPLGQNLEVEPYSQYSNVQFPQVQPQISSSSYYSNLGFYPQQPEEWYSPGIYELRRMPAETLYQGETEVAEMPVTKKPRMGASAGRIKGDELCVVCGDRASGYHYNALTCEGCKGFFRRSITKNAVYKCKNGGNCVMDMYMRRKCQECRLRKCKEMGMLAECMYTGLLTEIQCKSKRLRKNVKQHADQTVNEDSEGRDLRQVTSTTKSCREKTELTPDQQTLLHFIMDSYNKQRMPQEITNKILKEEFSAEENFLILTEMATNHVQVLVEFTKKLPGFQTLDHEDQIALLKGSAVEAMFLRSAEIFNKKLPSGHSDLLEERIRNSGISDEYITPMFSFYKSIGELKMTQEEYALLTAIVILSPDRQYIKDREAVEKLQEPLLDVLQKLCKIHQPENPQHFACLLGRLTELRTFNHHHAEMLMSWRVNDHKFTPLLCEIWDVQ
Assay: qHTS assay to identify small molecule antagonists of the farnesoid-X-receptor (FXR) signaling pathway (AID 743217; active = well fitted inhibition curve with a large enough effect in the signal ratio in the repeat runs, not every such curve was filed as active; the % refers to the signal ratio)
Conditions: HEK293T FXR-UAS-bla, beta-lactamase ratio, CDCA-stimulated, 16 h; series mostly up to 62.6 µM; activity change, negative = inhibition: at the top concentration
In short: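 Test compounds are pin-transferred onto FXR-bla HEK 293T cells, then chenodeoxycholic acid is added at 50 uM final. After 16 h at 37 °C, LiveBLAzer B/G substrate is applied for 2 h at room temperature and fluorescence read.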

Row | Structure (SMILES) | outcome | activity change, negative = inhibition
85 | CCN(CC)c1ccccc1 | inactive | 
86 | [O-][Cl+2]([O-])O | inactive | 
87 | CC(Oc1ccc(Cl)cc1Cl)C(=O)O (stereo not drawn) | inactive | 
88 | Cc1[nH]c(=O)n(C(C)(C)C)c(=O)c1Cl | inactive | 
89 | Nc1ccccc1C(=O)O | inactive | 
90 | CN1C(=O)CN=C(c2ccccc2)c2cc(Cl)ccc21 | inactive | 
91 | c1ccc2c(c1)Oc1ccccc1O2 | inactive | 
92 | CCOP(OCC)OCC | inactive | 
93 | COC(=O)c1ccccc1C(=O)OC | inactive | 
94 | CCOP(=S)(OCC)Oc1cnc2ccccc2n1 |  | 0.844% (inactive)
95 | O=c1ccc(=O)[nH][nH]1 | inactive | 
96 | O=NN1CCCCCCC1 | inactive | 
97 | O=C(NC(=O)c1c(F)cccc1F)Nc1cc(Cl)c(OC(F)(F)C(F)C(F)(F)F)cc1Cl (stereo not drawn) | inactive | 
98 | CN(C)N=O | inactive | 
